Source: PubChem (National Center for Advancing Translational Sciences (NCATS))
Hsp90 Hop PPI = changes Hsp90-Hop TPR2A binding signal, up or down; Potency, µM (doses to about 57 µM), for inactives: top-dose activity change, negative = inhibition; AlphaScreen TPR2A-His6 binding biotin-Hsp90 C-terminal peptide; AID 595; actives 0.44% (n = 71,000); active = well fitted curve in either direction with a large enough effect; inconclusive = small, poorly fitted or top-dose-only effect, or another doubt; also: potency is read from the fitted curve at half-maximal effect; % is scaled to controls: 0 for no effect and ±100 for the full control effect
p53ts 39C tox = cytotoxicity in p53ts cells at nonpermissive temperature; actives 1.5% (n = 130,000); Potency, µM (titrated, usually from 46.1 µM), without a hit: at the top dose activity change, negative = cell killing, usual class: cytotoxic; H1299-p53A138V viability at 39C, ATP luminescence, 24 h; also: potency is read from the fitted curve at half-maximal effect; % is scaled to controls: 0 for no effect and ±100 for the full control effect; nearly all actives have a fitted effect of over 55% in size
p53ts 32C tox = p53ts cell cytotoxicity, permissive temperature; H1299-p53A138V at 32C, ATP luminescence viability, 24 h; AID 924; Potency, µM (highest dose often 46.1 µM), inactives show top-dose activity change, negative = cytotoxicity, usual class: cytotoxic; actives 0.93% (n = 130,000);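 also: potency is read from the fitted curve at half-maximal effect; 0% = DMSO and -100% = full killing by reference compound; nearly all actives have a fitted effect of over 55% in size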
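Cells: H1299 p53ts (A138V), 600/well, pre-incubated 16–30 h at 37C. Cpd up to 46 uM, 24 h, 32C. Readout: ATPlite luminescence, 20 min RT. Normalization: DMSO vs tamoxifen 100 uM. AC50 by Hill equation.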
IkB sig inh = IkB pathway inhibition in ABC-DLBCL cells. ABC-DLBCL IkBa-CBG/CBR dual luciferase ratio, 4 h; response scale: scaled: untreated 0%, proteasome inhibitor 100%. Potency, µM (highest dose often 57.1 µM), for inactives: at the highest dose IkBa stabilization activation. actives 0.04% (n = 110,000); active = well fitted curve in the direction sought with a large enough effect in the signal ratio, not every such curve was filed as active; inconclusive = small, poorly fitted or top-dose-only effect, or a change in a side signal; the % refers to the signal ratio;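 also: potency is read from the fitted curve at half-maximal effect; the direction sought is a rising ratio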
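In this assay, an IκBα–CBG68 fusion accumulates when IKK-driven degradation is blocked; native CBR normalizes for cell number. OCI-Ly3 cells were treated 4 h with compound and doxycycline, then green and red light read after Chroma-Glo addition.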
Luciferase inh = blocks Photinus pyralis firefly luciferase activity; P08659; purified firefly luciferase, luminescence, 8 min; Potency, µM (series often up to 57.1 µM), inactives show at the highest dose activity change, negative = inhibition, actives largely listed as inhibitors; actives 2.2% (n = 72,000); AID 411; also: potency is read from the fitted curve at half-maximal effect; % is scaled to controls: 0 for no effect and ±100 for the full control effect; nearly all actives have a fitted effect of over 40% in size
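Inhibition of light generation by firefly luciferase from ATP and luciferin was profiled with concentration-response curves per sample, ATP held at 10 uM within the enzyme's linear range. Plates were read by luminescence after an 8-minute ambient incubation.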
IMPase inh = cell-permeable inhibitors of inositol monophosphatase (IMPase). P97697. CHO-M1 cells, IP1 accumulation, HTRF TR-FRET ratio. inhibition (IP1 accumulation), % at 46.1 µM. 120,000 tested, under 10 active. AID 901; active = well fitted curve in the direction sought with a large enough effect in the signal ratio, not every such curve was filed as active; inconclusive = small, poorly fitted or top-dose-only effect, or a change in a side signal; inactive = no such curve, though single readings can be large or run the other way; the % refers to the signal ratio;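 also: cells stimulated with carbachol in lithium chloride buffer; plate controls were DMSO basal wells for no effect and reference inhibitor wells for full effect; higher means more IMPase inhibition seen as more IP1 and lower FRET ratio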
Target sequence (P97697 whole entry, looked up): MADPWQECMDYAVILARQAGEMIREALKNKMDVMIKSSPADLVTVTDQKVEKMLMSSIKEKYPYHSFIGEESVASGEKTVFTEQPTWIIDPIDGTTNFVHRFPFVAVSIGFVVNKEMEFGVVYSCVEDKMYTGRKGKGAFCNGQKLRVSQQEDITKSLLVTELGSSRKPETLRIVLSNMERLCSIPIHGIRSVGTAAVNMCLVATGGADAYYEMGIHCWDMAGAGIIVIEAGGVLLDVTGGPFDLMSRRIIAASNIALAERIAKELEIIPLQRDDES
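Seeded CHO-M1 cells were dosed with compound at up to 46 uM, stimulated with carbachol for 30 min, then lysed in IP-One detection reagents. Higher IP1 lowers the TR-FRET signal.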
* hit, by the source's call; ? = inconclusive; . = no result given; ! = not active in a repeat; [ ] = dose if it differs, or a comment. The sample as a whole holds a higher share of hits than the screen did. Unless noted, calls follow the shape of the dose curve; as a rule, active = well fitted curve in the direction sought with a large enough effect; inconclusive = small, poorly fitted or top-dose-only effect, or another doubt; inactive = no such curve, though single readings can be large; an effect the other way counts as inactive or inconclusive.

SMILES	Hsp90 Hop PPI	p53ts 39C tox	p53ts 32C tox	IkB sig inh	Luciferase inh	IMPase inh
CCOC(=O)c1ccc(NC(=O)Cc2ccc(-n3c(CC)nc4cccnc43)cc2)cc1	.	-23%	-2%	-1%	.	.
O=C(Nc1noc2ccccc12)c1ccc(F)cc1	.	?	10µM*	2%	.	.
COc1ccc2c(=O)c(-c3ccccc3)coc2c1	.	5µM*	?	.	.	-3
O=C(c1ccc(N2CCOCC2)cc1)c1cccs1	4%	7.9µM*	13µM*	?	10µM*	6[1.84 µM]
O=C(Nc1ccc(F)cc1F)c1ccc(-n2cnc3cccnc32)cc1	.	7%	7%	1%	.	.
NC(=O)NCCC1=CCCCC1	.	.	.	.	.	-4
O=C(Oc1ccc2ccccc2c1)c1ccco1	0%	6%	-4%	0%	-20%	4
CCn1c(SCC(=O)c2ccc3c(c2)OCCO3)nnc1-c1ccco1	-2%	?	?	1%	16µM*	-9
CC1(C)CNC(=O)c2sc(N3CCCCC3)nc2C1	-2%	-29%	-19%	0%	2µM*	-6
COc1ccc(NC(=O)c2ccc3c(c2)OCO3)cc1Cl	-6%	13µM*	5µM*	1%	3.2µM*	-2
CCc1ccc(-c2[nH]nc3nc(-c4cc(OC)ccc4OC)cc(C(=O)O)c23)cc1	.	4µM*	-2%	16%	.	.
c1ccc(C2=NN[C@@H]3c4ccccc4-c4ccccc4N3C2)cc1	-7%[11 µM]	-1%[9.22 µM]	0%[9.22 µM]	0%[11.4 µM]	3%[11.4 µM]	.
CCc1ccc(-c2nc(-c3ccncc3)no2)cc1	14%[11 µM]	-23%	?	?	5µM*	-7
N#Cc1c(-n2ncnc2-c2ccccc2Cl)sc2c1CCCCC2	.	-13%	-12%	8%	.	-7
Cc1cc(C(=O)NCCC2=CCCCC2)c(C)o1	?	-8%	-25%	?	16µM*	-10
O=C1c2ccccc2-c2onc3ccc(NCCCn4ccnc4)c1c23	25µM*	?	-28%	-2%	-26%	65
C=CCNc1ncnc2c1[nH]c1ccc(C)cc12	0%	?	?	-1%	10µM*	2
Fc1ccc(Cc2cn3cc(-c4ccc(F)cc4)nc3s2)cc1	.	7.9µM*	?	?	.	-5
Fc1ccccc1Cc1cn2cc(-c3ccc(Cl)cc3)nc2s1	.	10µM*	?	?	.	2
CC(C)CSc1nnc2c(n1)[nH]c1ccccc12	.	.	.	.	.	4
Cc1cccc(NC(=O)Nc2ccc(Br)cc2)n1	.	-25%	-9%	7%	.	7
CCCCC(CC)CN=C(N)NC(N)=NCCCCCCN=C(N)NC(N)=NCC(CC)CCCC (stereo not given)	.	?	16µM*	.	.	.
Cc1ccccc1CNC(=O)CCC(=O)N1CCSc2ccccc21	.	-9%	-6%	5%	.	.
O=C(Nc1ccccn1)c1ccc2ccccc2n1	2%	16µM*	16µM*	?	3.2µM*	3
CCOc1ccccc1NS(=O)(=O)c1ccc2oc(=O)c3ncn(C)c3c2c1	.	20µM*	?	13%	.	.
SMILES	Hsp90 Hop PPI	p53ts 39C tox	p53ts 32C tox	IkB sig inh	Luciferase inh	IMPase inh
CCCOc1cccc(C2c3c(-c4ccccc4O)n[nH]c3C(=O)N2Cc2ccco2)c1 (stereo not given)	.	32µM*	?	?	.	.
Fc1ccc(Nc2nc3nonc3nc2Nc2cccc(C(F)(F)F)c2)cc1	.	13µM*	?	?	.	.
O=C(Nc1cccnc1)c1ccccc1Oc1ccccc1	-6%	2%	7%	-1%	1%	4
Cc1cc(Nc2cccc(F)c2)nc(-c2ccccc2O)n1	-1%	16µM*	?	?	-5%	5
COC(=O)c1sc2cccc(F)c2c1S(=O)(=O)N1CCN(c2ccc(F)cc2)CC1	.	-28%	0%	-2%	.	.
COc1cc(NC(=O)c2cc3c(s2)-c2ccccc2OC3)cc(OC)c1OC	.	?	13µM*	?	.	.
CC(C)c1cccc2nc3c(c([Si](C)(C)C)c12)Cn1c-3cccc1=O	?	?	0%	.	.	.
CCOC(=O)c1c(C)nc2c3ccccc3ccn12	2%	?	?	-1%	10µM*	3
COC(=O)COc1ccc2oc(-c3ccc(OC)cc3)cc(=O)c2c1	.	-7%	-7%	3%	.	-5
Cc1oc2ccc(O)c(CN3CCCC3)c2c1C(=O)Nc1ccccc1	.	-7%	14%	-3%	.	.
OC[C@@H]1O[C@@H](n2cnc3c(SCc4ccccc4)ncnc32)[C@@H](O)[C@H]1O	-3%[11 µM]	2%[9.22 µM]	-6%[9.22 µM]	0%[11.4 µM]	2%[11.4 µM]	.
CCCc1cc(=O)[nH]c(Nc2cc(Cl)cc(Cl)c2)n1	.	-21%	15%	?	.	.
Cc1cc(NC(=O)c2ccc(S(=O)(=O)N(C)C)cc2)no1	-13%	-21%	-16%	-1%	-6%	1
COc1ccc2c(c1OC)C(=O)N1c3ccccc3SC21 (stereo not given)	.	.	.	.	5µM*	-12
CCOC(=O)c1nnc(-c2ccccc2)o1	-1%	-2%	-8%	12%	0%	?
CCOc1cccc2sc(N(Cc3cccnc3)C(=O)C3CCCCC3)nc12	.	24%	13%	?	.	.
Cc1ccc(NS(=O)(=O)c2ccc3oc(=O)c4ncn(C)c4c3c2)cc1C	.	?	?	?	.	-6
COc1ccccc1-c1cc(=O)c2cccc(OC)c2o1	.	0%	3%	.	.	.
Cc1oc(-c2nc3ccccc3n2C)cc1C(=O)c1ccccc1	-11%	4µM*	5µM*	?	2.5µM*	9
COc1ccc(-c2cc3nc4n(c(=O)c3s2)CCC4)cc1	-3%	5µM*	5µM*	3%	2.5µM*	-5
CCOc1ccccc1NC(=O)c1nc2nc(C)cc(C(F)F)n2n1	.	-12%	4%	?	.	.
